PubChem BioAssay AID602313 (National Center for Advancing Translational Sciences (NCATS), 2012)
Screen size: about 390,000 compounds; about 760 (0.19%) were called active. About 3% were inconclusive and are not listed. Calls come from the whole dose curve; as a rule, active = well fitted inhibition curve with a large enough effect; inconclusive = small, poorly fitted or top-dose-only effect; inactive = flat fitted curve, though single readings scatter. Shown is part of a subset that was picked to be rich in actives. Entries that show only a call come without a potency.

test: qHTS for Inhibitors of Vif-A3F Interactions: qHTS; conditions: HeLa A3F-eYFP + Vif (tagged APOBEC3F with the HIV-1 protein that degrades it), YFP fluorescence increase; series mostly up to 46.1 µM; note: nearly all actives have a fitted effect of over 65% in size
In short: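 Fluorescence increase (Ex 488/Em 500-530) after overnight compound treatment at 37 deg C flags inhibition of Vif-driven A3F-eYFP loss in stable HeLa A3F-eYFP/Vif cells seeded overnight beforehand.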
Potency is the fitted concentration of half-maximal effect.

Structure (SMILES)	Potency
Cc1cccc(Cn2c(SCc3ccc(C(=O)N4CCC(C)CC4)cc3)nc3ccncc32)c1	inactive
COc1ccc(/C=C/c2nc(C#N)c(NCc3ccc(F)cc3)o2)cc1OC	inactive
CCOc1ccc(CNC(=O)C2CCCN(S(=O)(=O)N(CC)c3ccc(OCC)cc3)C2)cc1 (stereo unspecified)	inactive
CCc1nnc(SCc2c(F)cccc2Cl)c2cc3sccc3n12	inactive
O=S(=O)(c1ccc(C2CCCCC2)cc1)N1CCN(c2ccc(Cl)c(Cl)c2)CC1	inactive
C=CCNC(=S)N/N=C/c1ccc(C)s1	inactive
N#Cc1nc(/C=C/c2ccc(F)cc2)oc1NCc1ccc(F)cc1	inactive
CCN1CCN(CCCNC(=O)c2cnn(-c3ccc(C)cc3C)c2C2CCN(C(=O)OC(C)(C)C)CC2)CC1	inactive
COc1ccc(NC(=O)Cn2cc(C(=O)c3ccncc3)c(=O)c3cc(C)ccc32)cc1Cl	inactive
COc1ccccc1Nc1nc(N)nc(N)c1S(=O)(=O)c1ccccc1	inactive
CCCOc1ccc(-c2cccc(NS(=O)(=O)c3ccccc3)c2)nn1	inactive
COC(=O)c1ccccc1NC(=O)Cn1c(=O)cc(C)c2c(C)nn(-c3cccc(Cl)c3C)c21	inactive
Cc1cn(C)c(CC(=O)NCc2ccc(Cl)cc2)c1C(=O)O	inactive
CCOCCCNC(=O)c1c(NC(=O)Cc2coc3ccc(C)cc23)sc2c1CCC2	inactive
Cc1cccn2c(=O)c(C(=O)NC(C)c3ccccc3)cnc12 (stereo unspecified)	inactive
CCc1nc(Nc2ccc3nccnc3c2)c2oc3ccccc3c2n1	22.4 µM (active)
Cc1ccc(Nc2c(-c3ccc(C)cc3)nc3cnccn23)cc1	inactive
COc1ccc(CNC(=O)c2cc3cccc(OC)c3oc2=O)cc1	inactive
CCOc1cc(C(=O)NCCc2csc3nc(-c4ccc(C)cc4)nn23)cc(OCC)c1OCC	inactive
CCOC(=O)c1cc(-c2ccccc2)n(CCC(=O)Nc2ccccc2CC)c1C	inactive
NNC(=O)c1oc2nc(-c3ccccc3)cc(-c3ccco3)c2c1N	11.2 µM (active)
CCN(CCCNC(=O)c1cc2cc3cc(OC)ccc3nc2s1)c1ccccc1	inactive
Cc1ccc(NC(=O)CSc2nc3c([nH]c4ccccc43)c(=O)n2-c2ccccc2)c(C)c1	inactive
O=C(NC1CC(=O)N(c2ccc(F)cc2)C1)C1CCCCC1 (stereo unspecified)	inactive
COc1cc(NC(=O)c2cc3ccc4cccnc4c3[nH]2)cc(OC)c1OC	inactive
O=C(OC12CC3CC(CC(C3)C1)C2)c1ccc(NCc2cc(O)ccc2O)cc1	22.4 µM (active)

Structure (SMILES)	Potency
CCCCOc1ccc(C(=O)N2CC(=O)Nc3ccc(Br)cc3C2c2ccc(F)cc2)cc1 (stereo unspecified)	inactive
Cc1ccc(N2CC(C(=O)Nc3ccc(N(C)C)cc3)CC2=O)cc1Cl (stereo unspecified)	inactive
Cc1ccc(C)c(Oc2c(C(F)(F)F)oc3c(CN4CCN(C)CC4)c(O)ccc3c2=O)c1	inactive
C[n+]1ccc(/C=C/c2c[nH]c3ccccc23)cc1	10 µM (active)
COc1ccc(NC(=O)CSc2nccn2Cc2ccc3c(c2)OCO3)cc1	inactive
CC(=O)c1cccc(NC(=O)C2CCCN(S(=O)(=O)c3cccc4nonc34)C2)c1 (stereo unspecified)	31.6 µM (active)
COc1ccc(-c2cn3c(n2)sc2cc(C(=O)Nc4ccc(F)cc4)ccc23)cc1	inactive
CCOC(=O)C(Cc1ccccc1)NC(=O)CCc1c(C)nc2c(c(C)nn2-c2ccc(C)c(C)c2)c1C (stereo unspecified)	inactive
Cc1cc(C)cc(NS(=O)(=O)c2cc3c(cc2C)NC(=O)CO3)c1	inactive
COc1ccc2c(c1)c(=O)c(S(=O)(=O)c1ccc(F)cc1)cn2CC(=O)Nc1ccc(C)cc1C	inactive
CCCCNC(=O)C1CCCN(c2nnc(C)c3c(C)n(-c4ccc(Cl)cc4)nc23)C1 (stereo unspecified)	inactive
COc1cccc(CNC(=O)c2cc(=O)[nH]c3ccc(S(=O)(=O)N4CCCCC4)cc23)c1	inactive
Cc1cc(C)cc(NC(=O)CSc2nc(=O)n(CCN3CCOCC3)c3c2CCC3)c1	inactive
Cn1c(COc2ccccc2C(C)(C)C)nc2ccccc21	inactive
O=C(NCc1ccco1)C1CCCN(S(=O)(=O)c2cccc3nonc23)C1 (stereo unspecified)	inactive
Cc1ccc(CNC(=O)c2cccc3c2C(=O)c2ccc(N4CCC(C)CC4)cc2S3(=O)=O)cc1	12.6 µM (active)
CC(=O)c1ccc(NC(c2ccc(F)cc2)c2nnc(-c3ccccc3)o2)cc1 (stereo unspecified)	inactive
CCOC(=O)c1cnc2c(C)cc(Cl)cc2c1NCCc1ccc(OC)c(OC)c1	inactive
Cn1ccc2cc(S(=O)(=O)N3CCCC(C(=O)NCc4ccccc4F)C3)ccc21 (stereo unspecified)	inactive
Cc1ccc2nc(/C(C#N)=C/c3ccccc3F)[nH]c2c1	inactive
O=C(Nc1cccc2c1N(C(=O)c1ccco1)CCC2)c1ccco1	inactive
O=C(NCC(c1ccc2c(c1)OCO2)N1CCN(c2ccccc2)CC1)C(=O)Nc1ccccc1F (stereo unspecified)	inactive
Cc1ccccc1C1CC(c2cccs2)=NN1S(C)(=O)=O (stereo unspecified)	17.8 µM (active)
O=C1C(Cl)=C(Oc2ccccc2)C(=O)c2ccccc21	10 µM (active)
CC(C)c1ccc(NC(=O)Cn2nnc(C(=O)NCCc3ccccc3)c2N)cc1	inactive
Cc1ccc(S(=O)(=O)N(CC(=O)Nc2ccc(Cl)cc2Cl)c2ccccc2C)cc1	inactive

Structure (SMILES)	Potency
Fc1ccc(-n2ncc3c(Nc4ccc(Oc5ccccc5)cc4)ncnc32)cc1	inactive
CCCCN(CC)C(=O)c1c[nH]c2ccc(S(=O)(=O)Nc3cccc(OC)c3)cc2c1=O	inactive
Cc1ccc(NC(=O)c2nc(S(=O)(=O)Cc3cccc(C)c3)ncc2Cl)cc1	inactive
COC(=O)c1ccccc1NC(=O)c1ccc(COc2ccccc2Cl)o1	inactive
CCc1nn(CC(=O)N2CCN(c3ccc(Cl)cc3)CC2)c(=O)c2cc3occc3n12	inactive
CCCCOc1ccc(NC(=O)c2cc3c(n(-c4ccc(Cl)cc4)c2=O)CCCC3=O)cc1	inactive
COC(=O)c1cnc(Nc2cc(C)ccc2OC)c2ccccc12	31.6 µM (active)
COc1cc(NC(=O)Cn2c(=O)n(Cc3ccco3)c(=O)c3oc4ccccc4c32)cc(OC)c1	inactive
CCCn1c(NCc2ccccc2F)nc2ccccc21	inactive
CC1=C(c2ccc(Cl)cc2)S(=O)(=O)N=C1N1CCN(c2cc(C)ccc2C)CC1	inactive
Cc1ccc(-c2cc(C(=O)Oc3ccccc3Cl)no2)cc1C	inactive
S=c1[nH]c2ccccc2c2ccccc12	inactive
Cc1ccc(-n2nc(CO)c(C(=O)NCCc3ccccc3)n2)cc1	inactive
COc1ccc(C2c3c(oc4ccccc4c3=O)C(=O)N2Cc2ccc3c(c2)OCO3)cc1 (stereo unspecified)	inactive
CCOc1ccccc1N(C)C(=O)c1cc2c(s1)-c1ccccc1OC2	inactive
Cc1cccc(-c2nnc(SCC(=O)N3CCCc4ccccc43)o2)c1	inactive
CCOc1ccccc1NC(=O)Cn1nnc(C(=O)Nc2ccc(C)c(C)c2)c1N	inactive
CSc1ccc(C2c3c(oc4ccccc4c3=O)C(=O)N2CCCN2CCOCC2)cc1 (stereo unspecified)	inactive
O=C1c2ccccc2S(=O)(=O)c2cc(N3CCN(c4ccccn4)CC3)ccc21	inactive
O=C(COc1ccccc1)NCc1ccc2c(c1)CCN2C(=O)c1ccc(F)cc1	inactive
Cc1ccccc1CN1CCC(CNC(=O)c2cc3ccc4cccnc4c3[nH]2)CC1	inactive
O=C(Cn1nc(C(F)(F)F)c2c1CCCC2)Nc1ccc(Cl)cc1	inactive
Oc1[nH]c2ccccc2c1N=Nc1c(F)c(F)c(F)c(F)c1F	25.1 µM (active)
O=C(NCc1ccccc1)c1ccc2c(c1)nc1n2CCCCC1	inactive
